Where “and” joins values, the source holds several entries; their conditions need not be identical. Identical values can stand only once. Records with an inconclusive call do not appear. Entries that show only a call come without a potency. Some structures have more than one record in an assay (separate samples or runs), and their calls can disagree. A number with no mark means an inactive call. Calls of active or inactive are those of the source. Calls come from the whole dose curve; as a rule, active = well fitted curve in the direction sought with a large enough effect; inconclusive = small, poorly fitted or top-dose-only effect, or another doubt; inactive = no such curve, though single readings can be large; an effect the other way counts as inactive or inconclusive.
Key:
[1] = test system: Hek293T; experiment: Primary qHTS to identify gynecologic anti-cancer compounds using libraries of approved drugs and bioactive compounds (AID 1345084); settings: Gynecologic cancer cell panel viability, ATPlite luminescence, 48 h, control line for the selectivity index; series mostly up to 57.5 µM; note: nearly all actives have a fitted effect of over 55% in size
In short: (§1)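 Cells, 1,000 per well, plated 16 h, then exposed 48 h at 37 C to compounds. Viability by ATPlite luminescence after 15 min at room temperature.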

[2] = test system: JEG-3; experiment: as above; settings: Gynecologic cancer cell panel viability, ATPlite luminescence, 48 h; series mostly up to 57.5 µM
In short: as §1

[3] = test system: OV90; experiment: as above; settings: Gynecologic cancer cell panel viability, ATPlite luminescence, 48 h; series mostly up to 57.5 µM
In short: as §1

[4] = test system: PA-1; experiment: as above; settings: Gynecologic cancer cell panel viability, ATPlite luminescence, 48 h; series mostly up to 57.5 µM
In short: as §1

[5] = test system: Tov112D; experiment: as above; settings: Gynecologic cancer cell panel viability, ATPlite luminescence, 48 h; series mostly up to 57.5 µM
In short: as §1

[6] = Drug repurposing screens with cells derived from glioblastoma tumor samples (AID 1345199); settings: GBM patient neurospheres viability, ATP luminescence, 48 h; note: nearly all actives have a fitted effect of over 40% in size
In short: (§2)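 Four patient lines of CD133+ GBM neurospheres were screened at several concentrations; hits were retested in those lines plus three slower-growing GBM lines, using 48-hour treatment and ATP-based viability.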

[7] = test system: astro; experiment: as above; settings: viability, ATP luminescence, 48 h; series mostly up to 45.9 µM
In short: as §2

[8] = test system: Tov-21-G; experiment: Primary qHTS to identify gynecologic anti-cancer compounds using libraries of approved drugs and bioactive compounds (AID 1345084); settings: Gynecologic cancer cell panel viability, ATPlite luminescence, 48 h; series mostly up to 57.5 µM; note: nearly all actives have a fitted effect of over 55% in size
In short: as §1

[9] = test system: SKOV3; experiment: as above; settings: Gynecologic cancer cell panel viability, ATPlite luminescence, 48 h; series mostly up to 57.5 µM
In short: as §1

[10] = at 45.9 µM (top of the series), tumour line B
[11] = at 45.9 µM (top of the series), tumour line D
[12] = at 46 µM (top of the series), tumour line A
[13] = at 46.1 µM (top of the series), tumour line C
[14] = at 20 µM (top of the series), tumour line C
[15] = at 21.2 µM (top of the series), tumour line B
[16] = at 21.2 µM (top of the series), tumour line D
Potency is the fitted concentration of half-maximal effect.

O=C(Nc1cccc(C2=NCCN2)c1)Nc1cccc(C2=NCCN2)c1
Potency [1]: inactive | Potency [2]: inactive | Potency [3]: inactive | Potency [4]: inactive | Potency [5]: inactive | activity, negative = cell killing [6, 10]: 7.96% | activity, negative = cell killing [6, 11]: -22.5% | activity, negative = cell killing [6, 12]: 2.01% | activity, negative = cell killing [6, 13]: -6.35% | Potency [7]: inactive

O=C(O)Cc1csc(-c2ccc(Cl)cc2)n1
Potency [1]: inactive | Potency [2]: inactive | Potency [3]: inactive | Potency [4]: inactive | Potency [8]: inactive | Potency [5]: inactive | activity, negative = cell killing [6, 10]: -6.84% | activity, negative = cell killing [6, 11]: 8.21% | activity, negative = cell killing [6, 12]: -20.7% | activity, negative = cell killing [6, 13]: -23.2% | Potency [7]: inactive

O=C1C(CCS(=O)c2ccccc2)C(=O)N(c2ccccc2)N1c1ccccc1 (configuration not stated)
Potency [1]: inactive | Potency [2]: inactive | Potency [3]: inactive | Potency [4]: inactive | Potency [8]: inactive | Potency [5]: inactive | activity, negative = cell killing [6, 14]: 4.04% | activity, negative = cell killing [6, 15]: 2.69% | activity, negative = cell killing [6, 16]: 2.83% | activity, negative = cell killing ([6]; at 21.3 µM (top of the series), tumour line A): -0.0177% | Potency [7]: inactive

CC[N+](C)(CC)CCOC(=O)C(O)(c1ccccc1)C1CCCCC1 (configuration not stated)
Potency [1]: inactive | Potency [2]: inactive | Potency [3]: inactive | Potency [4]: inactive | Potency [8]: inactive | Potency [5]: inactive | activity, negative = cell killing [6, 10]: 4.51% | activity, negative = cell killing [6, 11]: -27.2% | activity, negative = cell killing [6, 13]: -9.68% | Potency [7]: inactive

O=C1C(O)=C(O)C(=O)C(O)=C1O
Potency [1]: inactive | Potency [2]: inactive | Potency [3]: inactive | Potency [9]: inactive | Potency [8]: inactive | activity, negative = cell killing [6, 10]: -1.83% | activity, negative = cell killing [6, 11]: -8.56% | activity, negative = cell killing [6, 12]: -7.89% | activity, negative = cell killing [6, 13]: 12.8% | Potency [7]: inactive

CCCCC(CC)CN1CN(CC(CC)CCCC)CC(C)(N)C1 (configuration not stated)
Potency [1]: inactive | Potency [2]: inactive | Potency [3]: inactive | Potency [9]: inactive | Potency [8]: inactive | Potency [5]: inactive | activity, negative = cell killing [6, 14]: -6.58% | activity, negative = cell killing [6, 15]: -11% | activity, negative = cell killing [6, 16]: -24% | Potency [7]: inactive

CCN(CC)CCOC(=O)C(Cc1cccc2ccccc12)CC1CCCO1 (configuration not stated)
Potency [1]: inactive | Potency [2]: inactive | Potency [4]: inactive | Potency [8]: inactive | Potency [5]: inactive | activity, negative = cell killing [6, 14]: 6.25% | activity, negative = cell killing [6, 15]: -13.3% | activity, negative = cell killing [6, 16]: -13.7% | Potency ([6]; tumour line A): 11.2 µM (active) | Potency [7]: inactive

CN1CCC(OC(c2ccccc2)c2ccccc2)CC1
Potency [1]: inactive | Potency [2]: inactive | Potency [4]: inactive | Potency [9]: inactive | Potency [8]: inactive | Potency [5]: inactive | activity, negative = cell killing [6, 14]: 1.79% | activity, negative = cell killing [6, 15]: -9.68% | Potency ([6]; tumour line A): 7.08 µM (active) | Potency [7]: inactive

CC(=O)OCC(=O)[C@H]1CC[C@H]2[C@@H]3CCC4=CC(=O)CC[C@]4(C)[C@H]3CC[C@]12C
Potency [1]: inactive | Potency [2]: inactive | Potency [3]: inactive | Potency [9]: inactive | Potency [8]: inactive | Potency [5]: inactive | activity, negative = cell killing [6, 13]: -12.5% | Potency ([6]; tumour line A): 8.91 µM (active) | Potency [7]: inactive

CCN(CC)CCOC(=O)C1(c2ccccc2)CCCC1
Potency [1]: inactive | Potency [2]: inactive | Potency [4]: inactive | Potency [9]: inactive | Potency [8]: inactive | Potency [5]: inactive | activity, negative = cell killing [6, 10]: -21.1% | activity, negative = cell killing [6, 11]: -19.5% | activity, negative = cell killing [6, 13]: -29.4% | Potency [7]: inactive

CC(C)(Cc1c[nH]c2ccccc12)NCC(O)COc1ccccc1C#N (configuration not stated)
Potency [1]: inactive | Potency [2]: inactive | Potency [4]: inactive | Potency [8]: inactive | Potency [5]: inactive

CCN(CC)CCOc1ccccc1C(=O)CCc1ccccc1
Potency [1]: inactive | Potency [2]: inactive | Potency [4]: inactive | Potency [9]: inactive | Potency [8]: inactive | Potency [5]: inactive | Potency [7]: inactive

CCOC(=O)C(C#N)=C(c1ccccc1)c1ccccc1
Potency [1]: inactive | Potency [2]: inactive | Potency [4]: inactive | Potency [9]: inactive | Potency [8]: inactive | Potency [5]: inactive | activity, negative = cell killing [6, 10]: -12.8% | activity, negative = cell killing [6, 11]: -4.23% | Potency ([6]; tumour line A): 11.2 µM (active) | Potency [7]: inactive

Oc1ccccc1C=NCc1ccccc1
Potency [1]: inactive | Potency [2]: inactive | Potency [9]: inactive | Potency [8]: inactive | Potency [5]: inactive | activity, negative = cell killing [6, 10]: -13.2% | activity, negative = cell killing [6, 11]: -14.3% | activity, negative = cell killing [6, 13]: -2.77% | Potency [7]: inactive

CC(CNC1CCCCC1)OC(=O)c1ccccc1 (configuration not stated)
Potency [1]: inactive | Potency [2]: inactive | Potency [4]: inactive | Potency [9]: inactive | Potency [8]: inactive | Potency [5]: inactive | activity, negative = cell killing [6, 14]: 10.5% | activity, negative = cell killing [6, 15]: -8.26% | activity, negative = cell killing [6, 16]: -19.5% | Potency [7]: inactive

CCc1nn(CCCN2CCN(c3cccc(Cl)c3)CC2)c(=O)n1CCOc1ccccc1
Potency [1]: inactive | Potency [2]: inactive | Potency [9]: inactive | Potency [8]: inactive | Potency [5]: inactive | activity, negative = cell killing [6, 10]: -29% | activity, negative = cell killing [6, 13]: -17.6% | Potency ([6]; tumour line A): 7.94 µM (active) and 10 µM (active) | Potency ([6]; tumour line D): 15.8 µM (active) and 11.2 µM (active) | Potency [7]: 35.5 µM (active) and 25.1 µM (active)

C[C@@]12C(=O)OC(=O)[C@]1(C)C1CCC2O1
Potency [1]: 10 µM (active) | Potency [2]: 11.2 µM (active) | Potency [3]: 3.16 µM (active) | Potency [9]: 8.91 µM (active) | Potency [8]: 8.91 µM (active) | Potency [5]: 14.1 µM (active) | Potency [7]: 631 nM (active)

CCOC(=O)c1c(N)sc2c1CCN(Cc1ccccc1)C2
Potency [1]: inactive | Potency [2]: inactive | Potency [9]: inactive | Potency [8]: inactive | Potency [5]: inactive | activity, negative = cell killing [6, 13]: -15.7% | Potency ([6]; tumour line A): 11.2 µM (active) | Potency [7]: inactive

C=C[C@H]1CN2CC[C@H]1C[C@H]2[C@H](O)c1ccnc2ccc(OC)cc12
Potency [1]: inactive | Potency [2]: inactive | Potency [4]: inactive | Potency [9]: inactive | Potency [8]: inactive | Potency [5]: inactive | activity, negative = cell killing [6, 10]: -17.2% and -20.5% | activity, negative = cell killing [6, 13]: -25.6% and -17.6% | Potency ([6]; tumour line A): 11.2 µM (active) and 17.8 µM (active) | Potency [7]: inactive

Cc1ccc(-c2ncc(Cl)cc2-c2ccc(S(C)(=O)=O)cc2)cn1
Potency [1]: inactive | Potency [2]: inactive | Potency [3]: inactive | Potency [9]: inactive | Potency [8]: inactive | Potency [5]: inactive | activity, negative = cell killing [6, 10]: -0.088% | activity, negative = cell killing [6, 11]: -1.02% | activity, negative = cell killing [6, 13]: -0.632% | Potency [7]: inactive
